Compounds with a hit are over-represented: about 7.9% of the library has one in this group of screens.
HT1080 IDH1KD tx – toxicity to HT-1080 IDH1 knockdown cells (counter line). HT-1080 IDH1 knockdown viability, ATP luminescence, 48 h. Potency, µM (titrated, usually from 46.1 µM), inactives show top-dose activity, negative = toxicity, actives largely listed as cytotoxic. hit rate 2% among 360,000. AID 686971;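 further: 0% = DMSO wells and -100% = cell-free medium wells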
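Cytotoxicity counter-line: IDH1KD HT-1080, 48 h, CellTiter-Glo. Curves classed by r2, magnitude and activity.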
KB-3-1 cytotox – KB-3-1 parental cell cytotoxicity; KB-3-1 viability, CellTiter-Glo ATP luminescence, 72 h; Potency, µM (top dose mostly 46.1 µM), most hits filed as cytotoxic; hit rate 1.4% among 400,000; AID 1347075; further: on the % scale 0 is the no-effect control and ±100 the full control effect; nearly all actives have a fitted effect of over 60% in size
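Here the drug-naive KB-3-1 line serves as comparator for MDR sub-line selectivity; cells received compound titrations, 72 h at 37 °C, then CellTiter-Glo readout.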
SW480 rerep – DNA re-replication induction in SW480 cells; Potency, µM (titrated, usually from 46.1 µM), for inactives: at the highest dose re-replication activation, hits mostly activators; AID 624297; hit rate 1.8% among 340,000; SW480 DNA re-replication, Hoechst DNA content imaging, 48 h; further: % of control where 0% means no effect; nearly all actives have a fitted effect of over 55% in size
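Per well, 250 cells were exposed to pinned compound for 48 hr. Nuclear DNA was visualised with Hoechst (40 min, 37 C) and total object intensity recorded by fluorescence scanning.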
KB-V1 cytotox – kills drug-selected multidrug resistant KB-V1 cells | KB-V1 MDR cells viability, CellTiter-Glo, 72 h | Potency, µM (series often up to 46.1 µM), usual class: cytotoxic | hit rate 3.4% among 400,000; further: on the % scale 0 is the no-effect control and ±100 the full control effect; nearly all actives have a fitted effect of over 60% in size
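Drug-selected KB-V1 cells, grown in DMEM lacking phenol red with 10% FBS, receive compound titrations; after three days at 37 degrees C, surviving cell ATP is quantified by CellTiter-Glo luminescence and responses normalized and curve-fitted.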
MCF10A rerep – induces DNA re-replication in MCF 10a normal breast cells; MCF 10A DNA re-replication, Hoechst nuclear intensity, 48 h; Potency, µM (series often up to 46.1 µM), without a hit: at the top dose activity, positive = re-replication, hits mostly activators; hit rate 2.9% among 350,000; AID 624296; further: % of control where 0% means no effect; nearly all actives have a fitted effect of over 50% in size
HT1080-NT tox – kills 2HG-producing HT-1080-NT fibrosarcoma cells | HT-1080-NT fibrosarcoma viability, CellTiter-Glo ATP luminescence, 48 h | Potency, µM (top dose mostly 46.1 µM), for the others: at the highest dose activity, negative = less viability, actives largely listed as cytotoxic | hit rate 1.6% among 360,000;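 further: NT is the 2HG producing partner of a matched IDH1 knockdown line; 0% = DMSO-treated cells and -100% = media-only wells without cells; nearly all actives have a fitted effect of over 55% in size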
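Read-out is CellTiter-Glo luminescence after 10 minutes at room temperature, following 48 hours' compound treatment of HT-1080-NT cells (750 cells/well, RPMI, 5% FBS, 37 degrees C).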
The depositor's hits bear a star; i = inactive; u = inconclusive; x = no result given. The call rests on the fitted dose curve; in most records, active means well fitted curve in the direction sought with a large enough effect; inconclusive means small, poorly fitted or top-dose-only effect, or another doubt; inactive means no such curve, though single readings can be large; an effect the other way counts as inactive or inconclusive. Potency means the concentration at half of the fitted maximal effect.

SMILES | HT1080 IDH1KD tx | KB-3-1 cytotox | SW480 rerep | KB-V1 cytotox | MCF10A rerep | HT1080-NT tox
Cc1c(NC(=O)/C=C/c2cccs2)c(=O)n(-c2ccccc2)n1C | 4% | i | -1% | i | 2% | 5%
CCOC(=O)/C=C/C(=O)Nc1ccccc1-c1ccccc1NC(=O)/C=C/C(=O)OCC | 23µM* | u | 4.6µM* | i | 5.8µM* | u
COc1cc(CNCc2ccccn2)ccc1OCC(=O)NC(C)(C)C | 4% | i | -7% | 21µM* | 0% | 7%
CC(C)OC(=O)Cc1nc2sc(-c3ccccc3)cc2c(=O)[nH]1 | 1% | i | -1% | u | 14% | 0%
N/C(=N\S(=O)(=O)c1cc(C(F)(F)F)cc(C(F)(F)F)c1)c1ccncc1 | -3% | i | -1% | i | 1% | 4%
O=C1C(c2ccc(F)cc2)N(Cc2ccccc2Cl)C(=O)CN1C1CCCCC1 (centres undefined) | x | i | x | i | x | x
COCCn1c(COc2ccc(C)cc2)nc2ccccc21 | -19% | i | u | u | 3% | -10%
O=C(O)c1ccc2c(c1)C(=O)N(c1cccc(C(=O)/C=C/c3ccccc3)c1)C2=O | u | i | 2% | i | 18µM* | u
Cc1nn(Cc2ccccc2)c(C)c1NC(=O)c1ccc([N+](=O)[O-])cc1[N+](=O)[O-] | -2% | i | 16µM* | u | -41% | -7%
COc1ccc(NC(=O)N(C)C[C@H]2OCc3cnnn3CCCC(=O)N([C@@H](C)CO)C[C@H]2C)cc1 | 1% | u | x | i | x | 7%
Cc1ccc(-n2nc3c(N4CCC(C(=O)NCc5ccccc5Cl)CC4)nnc(C)c3c2C)cc1 | x | i | x | i | x | x
OC[C@@H]1CN(Cc2ccc(Cl)cc2)C[C@H](n2cnc3c(N4CCN(c5ccccc5)CC4)ncnc32)O1 | 16µM* | u | x | u | x | 18µM*
Cc1cc(C)c(S(=O)(=O)Nc2cnc3ccccc3c2)c(C)c1 | -12% | i | 3% | 15µM* | 13% | -20%
CCN(CC)C(=O)c1ccc(-c2nnc(Nc3ccc(O)cc3)c3ccccc23)cc1 | 10% | i | -2% | i | -3% | 11%
COC(=O)c1cc(OC)c(OC)cc1NC(=O)c1c(-c2ccccc2Cl)noc1C | 2% | u | u | 3.3µM* | 27% | 2%
Cn1c(=O)c2c(nc(Sc3ncccn3)n2Cc2ccccc2Cl)n(C)c1=O | 0% | i | -13% | 23µM* | u | 4%
O=C(Cn1cnc2c(cnn2-c2ccc(F)cc2)c1=O)NCc1ccco1 | 18µM* | 9.2µM* | u | 8.2µM* | 15µM* | u
CS(=O)(=O)c1ccccc1-c1nnc(NC(=O)c2ccc(S(=O)(=O)N3CCCC3)cc2)o1 | -23% | i | 3% | i | 22% | -9%
C=CC[C@@H](CC(=O)N[C@@H](CO)Cc1ccccc1)C(=O)NC[C@@H](OC(=O)[C@@H](CC=C)Cc1ccc(F)cc1)c1ccccc1 | -5% | i | 18% | i | -11% | 1%
O=S(=O)(c1ccc2c(c1)OCCO2)N1CCN(c2ncnc3sccc23)CC1 | u | u | u | i | 9% | -24%
Clc1ccc(-c2cn(-c3ccccc3)c3[n+]2CCS3)cc1 | -11% | 13µM* | 9% | i | 14% | -12%
COc1ccc(C)cc1NC(=O)CNC(c1ccccc1)c1ccccc1 | 12% | i | 25% | i | u | -1%
C[C@@H]1CCCCO[C@H](CN(C)C(=O)c2ccncc2)[C@H](C)CN([C@@H](C)CO)C(=O)c2cc(NC(=O)c3ccccc3)ccc2O1 | 1% | i | x | i | x | -7%
COc1ccc(NC(=S)N(CCc2c(C)[nH]c3ccc(C)cc23)Cc2cccs2)cc1 | u | u | 1% | u | -5% | -9%
O=C(/C=C/c1ccccc1Cl)c1ccc(O)cc1 | u | i | u | u | u | -2%
Cn1c(CS(=O)Cc2c(Cl)cccc2Cl)nnc1SCc1ccc(Cl)cc1 (centres undefined) | u | i | -3% | 5.2µM* | 19% | -1%
CCOc1cc(-c2cc(-c3ccc(C)o3)nc(N)c2C#N)ccc1O | u | u | u | 23µM* | u | u
